Compound activity deposited in PubChem by National Center for Advancing Translational Sciences (NCATS).
GAA spleen mod: inhibitors or activators of human alpha-glucosidase in spleen homogenate | human spleen homogenate, 4-MU-alpha-glucoside fluorescence | Potency, µM (doses to about 79.9 µM), for the others: top-dose activity change, negative = inhibition, most hits filed as inhibitors | hit rate 0.006% among 240,000;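 also: 0% = enzyme with vehicle and -100% = no enzyme basal signal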
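Human spleen homogenate (1 ug) incubated with compounds and 1 mM 4-methylumbelliferyl-alpha-D-glucopyranoside in pH 5.0 citrate/phosphate buffer, 37 C, 40 min. Stopped at pH 10; 4-MU fluorescence (Ex 365/Em 440 nm); AC50 by Hill fit.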
GAA glycogen mod: GAA glycogen-cleavage inhibition or activation | P10253 | recombinant GAA, glycogen substrate, Amplex Red glucose oxidase fluorescence | Potency, µM (top dose mostly 76.4 µM), for inactives: at the highest dose activity change, negative = inhibition, hits mostly inhibitors | hit rate 0.38% among 300,000 | AID 2100;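 also: 0% = full enzyme reaction and -100% = no-enzyme basal signal; the screen sought inhibitors and activators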
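Recombinant human alpha-glucosidase (4 nM final) hydrolysed bovine liver glycogen (30 ug) for 40 min at 37 C in pH 5.0 citrate/phosphate with 0.01% Tween-20. Released glucose detected by glucose oxidase/Amplex Red, Ex 573/Em 610 nm. Compounds up to 77 uM; AC50 from Hill fits.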
Lamin A splicing: LMNA splicing modulation; HeLa LMNA splicing GFP/RFP minigene ratio, 48 h; Potency, µM (highest dose often 46.1 µM), without a hit: top-dose ratio change, negative = inhibition, usual class: inhibitors; hit rate 0.01% among 200,000; active = well fitted inhibition curve with a large enough effect in the signal ratio, with a control signal flat, not every such curve was filed as active; inconclusive = small, poorly fitted or top-dose-only effect, or effect the other way, or a change in a side signal; the % refers to the signal ratio
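Read-out is the ratio of GFP to DsRed2 object intensity, acquired by 488 nm laser-scanning cytometry on HeLa lamin A-EGFP minigene reporter cells. Compound incubation 48 hrs at 37 °C in Opti-MEM with 2% FBS; DMSO 0.5% final.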
GAA inh: inhibitors of human lysosomal alpha-glucosidase; hit rate 0.005% among 200,000; P10253; purified human GAA, 4-MU-alpha-glucoside fluorescence; Potency, µM (top dose mostly 76.9 µM), without a hit: at the highest dose activity change, negative = inhibition, hits mostly inhibitors;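 also: plate controls were uninhibited enzyme wells for no effect and no-enzyme background for full effect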
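Human alpha-glucosidase, 4 nM, pre-mixed with test compounds before 400 uM 4-methylumbelliferyl substrate; 20 min room temperature at pH 5.0. Fluorescence read after pH 10 stop; AC50 values from Hill-equation fits.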
Luc counter: counter-screen: inhibitors of Kinase-Glo firefly luciferase; Q27757; Potency, µM (doses to about 38.3 µM), without a hit: at the highest dose activity change, negative = inhibition, usual class: inhibitors; Kinase-Glo luciferase, ATP luminescence, 8 min; hit rate 0.28% among 200,000; also: nearly all actives have a fitted effect of over 60% in size
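Luminescence was the read-out, taken after 8-minute incubation at ambient temperature. Luciferase turned over luciferin with 10 uM ATP in imidazole pH 7.2 buffer containing KCl, MgCl2, Tween 20 and BSA.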
N370S GC mod: inhibitors or activators of N370S glucocerebrosidase for Gaucher disease; P04062; N370S GC spleen homogenate, 4MU-glucoside fluorescence; Potency, µM (series often up to 59.4 µM), for inactives: top-dose activity change, negative = inhibition, most hits filed as inhibitors; hit rate 0.092% among 330,000;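 also: 0% = full enzyme activity and -100% = no enzyme basal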
* = called active by the depositor; [ ] = dose if it differs, or a comment. In the library only some 0.52% were active in any assay of this set; here they are far more common. Unless noted, calls follow the shape of the dose curve; as a rule, active = well fitted curve in the direction sought with a large enough effect; inconclusive = small, poorly fitted or top-dose-only effect, or another doubt; inactive = no such curve, though single readings can be large; an effect the other way counts as inactive or inconclusive. Unless noted, % is scaled to controls: 0 for no effect and ±100 for the full control effect; potency is read from the fitted curve at half-maximal effect.

COc1ccc(-c2cc3ccccc3[nH]2)cc1 was read as GAA spleen mod -1%, GAA glycogen mod -5% and N370S GC mod -16%.
Cc1ccc(C=C2C(=O)c3ccccc3C2=O)o1 was read as GAA spleen mod -6%, GAA glycogen mod 7%, Lamin A splicing -2%, GAA inh -10%, Luc counter 11µM* and N370S GC mod -2%.
`O=C1Cc2ccccc2C(=O)N1OCc1ccc(Cl)cc1Cl` gave GAA spleen mod -4%, GAA glycogen mod 25µM*, GAA inh 4%, Luc counter -8% and N370S GC mod -6%.
`CN=c1scc(C)n1/N=C/c1ccc(O)c(O)c1O` gave GAA spleen mod -14%, GAA glycogen mod 11µM*, Lamin A splicing 9%, GAA inh -14% and Luc counter inconclusive.
CCNc1ncc2nc(-c3ccc(Cl)cc3)c(=O)n(C)c2n1 was read as GAA spleen mod 1%, Lamin A splicing 17% and N370S GC mod 21%.
Oc1ccccc1Nc1nc(NCc2ccccc2)c2ccccc2n1 was read as GAA spleen mod -1%, GAA glycogen mod 7.1µM*, GAA inh -13%, Luc counter 1% and N370S GC mod 11µM*.
c1ccc(-c2nnc(NC3=NCCC3)o2)cc1 was read as GAA spleen mod 9%, GAA glycogen mod 21%, Lamin A splicing 2%[46 µM], GAA inh 5%, Luc counter inconclusive and N370S GC mod 5%.
Screening Nc1ncnc2c1ncn2[C@@H]1O[C@H](COP(=O)(O)O)[C@@H](O)[C@@H]1O returned GAA spleen mod -10%[29.1 µM], Lamin A splicing inconclusive, Luc counter 4µM* and N370S GC mod 11%[21.6 µM].
For Nc1ncnc2c1ncn2C1OC(COP(=O)(O)O)C(O)C1O (stereo unspecified) the results were GAA spleen mod 0%, GAA glycogen mod 14%[76.3 µM], Luc counter 2µM* and N370S GC mod 0%.
For COc1cccc(C=Nc2ccc(N3CCOCC3)cc2)c1O the results were GAA glycogen mod 7%[76.3 µM] and N370S GC mod -3%.
`Cc1nnsc1C(=O)NNS(=O)(=O)c1ccccc1` gave GAA spleen mod 0%, GAA glycogen mod 28µM*, Lamin A splicing 19%, GAA inh 1%, Luc counter -5% and N370S GC mod -9%.
O=C(O)c1ccccc1C(=O)NNc1ccc(Cl)cc1Cl was read as GAA spleen mod 2%, GAA glycogen mod 16µM*, Lamin A splicing inconclusive, GAA inh 4%, Luc counter 1% and N370S GC mod 1%.
Cc1cccc(N2CCN(C(=O)CN3C(=O)COc4ccc(S(=O)(=O)N5CCCC5)cc43)CC2)c1C was read as GAA glycogen mod 9%[76.3 µM].
Cc1cc(C)n2nc(C(=O)Nc3ccc4c(c3)OCO4)nc2n1 was read as GAA spleen mod 10%, GAA glycogen mod -11%, Lamin A splicing 6%, GAA inh -5%, Luc counter inconclusive and N370S GC mod -19%.
Screening CCOc1ccc(NS(=O)(=O)c2ccc(C)c(C(=O)O)c2)cc1 returned Luc counter 0%.
Screening COc1ccc2nc(NC(=O)Nc3ccccc3OC)sc2c1 returned GAA glycogen mod -15%[76.3 µM] and N370S GC mod -25%.
Screening Fc1ccc(-c2nnc(NC3=NCCCCC3)o2)cc1 returned GAA spleen mod -8%, GAA glycogen mod -1%, Lamin A splicing inconclusive, GAA inh -3%, Luc counter 11µM* and N370S GC mod -18%.
Screening Cc1cc(C)nc(N/N=C/c2sccc2C)n1 returned GAA spleen mod -5%, GAA glycogen mod -20%, Lamin A splicing inconclusive, GAA inh -10%, Luc counter -27% and N370S GC mod -7%.
Screening COc1ccc(-c2cn3nc(N4CCCC(C(=O)Nc5cccc(OC)c5)C4)sc3n2)cc1 (stereo unspecified) returned Lamin A splicing -6%[46 µM].
For CCCOc1ccc(N2CC(C(=O)Nc3cccc(Cl)c3Cl)CC2=O)cc1 (stereo unspecified) the results were GAA glycogen mod 2%[76.3 µM].
`CCn1ncc(/C=C/C(=O)c2ccccc2)c1C` gave GAA spleen mod -1%, GAA glycogen mod 5%, Lamin A splicing -7%, GAA inh -1%, Luc counter 10µM* and N370S GC mod 27%.
Screening COC(=O)NC(c1ccccc1)C1(C(=O)OC)C(=O)Cc2ccccc21 (stereo unspecified) returned GAA spleen mod -11%, Luc counter 1% and N370S GC mod -10%.
COc1ccc(C(CNC(=O)c2ccc(NS(=O)(=O)c3ccc(F)c(C)c3)cc2)N2CCOCC2)cc1 (stereo unspecified) was read as N370S GC mod 14µM*.
Screening C[C@@H](O)C#C[Si](C)(C)c1ccccc1 returned GAA spleen mod -2%, Luc counter -1% and N370S GC mod -5%.
For Brc1ccc(C=Nc2ccc(Nc3ccccc3)cc2)s1 the results were GAA spleen mod -11%, GAA glycogen mod 8.9µM*, Lamin A splicing inconclusive, GAA inh 2%, Luc counter 1% and N370S GC mod -4%.
Screening CCOC(=O)c1ccc(Nc2cc(C)nc(-c3ccccc3)n2)cc1 returned GAA glycogen mod -1% and N370S GC mod 1.4µM*.
Cc1cc2nc(-c3cccc(NC(=O)COc4ccc(C(C)C)cc4)c3)oc2cc1C was read as GAA glycogen mod -5%[76.3 µM].
Screening COc1ccc(-c2cnc(N)nc2-c2ccc(OCc3ccccc3)cc2O)cc1 returned GAA spleen mod -2%, GAA glycogen mod -6%, GAA inh -5% and N370S GC mod -3%.
c1ccc2c(c1)nnn1c3ccccc3nc21 was read as GAA spleen mod 7%, GAA glycogen mod 6%, Lamin A splicing inconclusive, GAA inh 10%, Luc counter 13µM* and N370S GC mod 10%.
For COc1cccc(NC(=S)N(CCCN2CCOCC2)Cc2cn(C)c3ccccc23)c1 the results were GAA spleen mod -5%, GAA glycogen mod 4%, Lamin A splicing inconclusive, GAA inh -4%, Luc counter 0% and N370S GC mod 2.8µM*.
Screening COc1cccc2nc(-c3cccs3)nc(NN3C(=O)C=C(C)C3=O)c12 returned GAA spleen mod -11% and N370S GC mod inconclusive.
